Source: PubChem BioAssay (National Center for Advancing Translational Sciences (NCATS))
Hits are enriched below; roughly 3% of the tested compounds scored in any of these assays.
BCR signal inh = qHTS Assay to Find Inhibitors of Chronic Active B-Cell Receptor Signaling; ABC-DLBCL IkBa-CBG/CBR reporter, luminescence ratio, 4 h; 340,000 tested, 0.05% active; AID 493014, 2011; Potency, µM (top dose mostly 46.1 µM), for inactives: at the top dose activity change, negative = inhibition, hits mostly inhibitors; active means well fitted inhibition curve with a large enough effect in the signal ratio, with a control signal flat, not every such curve was filed as active; inconclusive means small, poorly fitted or top-dose-only effect, or effect the other way, or a change in a side signal; the % refers to the signal ratio;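 further: potency means the concentration at half of the fitted maximal effect; plate controls were basal doxycycline-induced cells for no effect and cells given 10 µM MG132 for full effect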
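Concentration-response series (up to 46 uM) were applied to TMD8 dual-reporter cells for 4 h at 37C with doxycycline. Green/red ratio, after filter-overlap correction, defined %Activity; red signal alone was normalised to basal cells and zero luminescence.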
ClpP mod = qHTS Assay for Activators of ClpP. 340,000 tested, 1.9% active. AID 651965, 2013. Potency, µM (top dose mostly 57.5 µM), without a hit: at the highest dose activity change, negative = active. ATP-dependent Clp protease proteolytic subunit (Bacillus subtilis (strain 168)), P80244. purified B. subtilis ClpP, FRET peptide cleavage, 20 min; active means well fitted falling curve with a large enough effect; inconclusive means small, poorly fitted or top-dose-only effect; inactive means no such curve, though single readings can be large or run the other way; further: potency means the concentration at half of the fitted maximal effect; the source files actives as falling curves though it sought activators and does not explain the sign; nearly all actives have a fitted effect of over 65% in size
Target sequence (P80244 whole entry, looked up): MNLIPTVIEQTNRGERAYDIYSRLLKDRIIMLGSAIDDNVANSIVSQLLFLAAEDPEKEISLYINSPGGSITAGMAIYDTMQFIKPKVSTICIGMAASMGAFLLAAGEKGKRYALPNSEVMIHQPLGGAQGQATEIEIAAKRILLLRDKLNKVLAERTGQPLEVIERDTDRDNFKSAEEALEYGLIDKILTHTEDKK
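Buffer: 100 mM Tris/HCl pH8, 100 mM KCl, 0.05% low protease BSA, 2.5% glycerol, 0.01% Tween-20. ClpP 10 microg/mL final; 20 min RT; delta FRET normalized to ADEP and DMSO controls.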
LDHA block = qHTS assay for inhibitors of human lactate dehydrogenase | L-lactate dehydrogenase A chain (Homo sapiens), P00338 | purified LDHA, NADH/diaphorase-resazurin fluorescence; hits give low values | activity change, % (values are at about 110 or 230 µM) | 480,000 tested, 0.15% active; in the data active means activity change below about -30%; inconclusive means mostly about -25% to -30%;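 further: plate controls were DMSO wells for no effect and wells without enzyme for full effect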
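Remaining NADH was detected by diaphorase (0.133 mg/mL) converting 37 µM resazurin to fluorescent resorufin, read at 0 and 20 minutes. The preceding 5-minute room-temperature reaction used 2 nM LDHA, 0.2 mM sodium pyruvate and 0.06 mM NADH at pH 7.4.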
KCNH2 3.1 inh = qHTS for Inhibitors of KCHN2 3.1: Mutant qHTS. Potassium voltage-gated channel subfamily H member 2, brain isoform KCNH2 3.1 (human). U2OS KCNH2 3.1, thallium flux FluxOr; hits give low values. activity change, % (tested at about 1.8 µM). 340,000 tested, 0.95% active. AID 720553, 2013;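 active means maximum activity change below -70%; inconclusive means maximum activity change from -70% to -50%; inactive means maximum activity change above -50%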;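 further: thallium influx rate constant from kinetic fluorescence after stimulation buffer; on the % scale 0 is the no-effect control and ±100 the full control effect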
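Normalized rate constant (relative to positive and negative DMSO controls) derived from a 2 min kinetic fluorescence read after stimulation; U2OS cells expressing the 3.1 isoform via virus at 1.77 x 10^8 /mL.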
12-LOX inh = Primary qHTS assay for inhibitors of human arachidonate 12S-lipoxygenase (ALOX12): Round 2 | 580,000 tested, 1.1% active | Polyunsaturated fatty acid lipoxygenase ALOX12 (Homo sapiens), P18054 | Potency, µM (top dose mostly 108 µM), for inactives: top-dose activity change, negative = inhibition, usual class: inhibitors | AID 1671190, 2021 | purified 12hLO, xylenol orange hydroperoxide absorbance; active means well fitted inhibition curve with a large enough effect; inconclusive means small, poorly fitted or top-dose-only effect, or another doubt; inactive means no such curve, though single readings can be large or run the other way; further: potency means the concentration at half of the fitted maximal effect; on the % scale 0 is the no-effect control and ±100 the full control effect
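Purified human 12hLO at 150 nM in 25 mM Hepes, 0.01% Triton X-100, pH 7.0, preincubated 15 min at room temperature with compound. Reaction started with 40 uM arachidonic acid, 30 min at room temperature. Hydroperoxide measured by Fe-xylenol orange, 573/405 nm absorbance ratio.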
hERG WT inh = qHTS for Inhibitors of KCHN2 3.1: Wildtype qHTS; 340,000 tested, 0.37% active; Voltage-gated inwardly rectifying potassium channel KCNH2 (Homo sapiens), Q12809; activity change, % at 1.84 µM; AID 720551, 2013; U2OS, BacMam KCNH2, thallium flux FluxOr; hits give low values;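 active means maximum activity change below -70%; inconclusive means maximum activity change between -70% and -50%; inactive means maximum activity change above -50%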; further: on the % scale 0 is the no-effect control and ±100 the full control effect
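U2OS cells were transduced with wild-type KCNH2 virus (2.03 x 10^8 / mL) for 4 h at room temperature, then cultured overnight at 37 C. Thallium flux was read with FluxOr dye. Rate constants were normalized to DMSO controls.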
Numbers without * were called inactive; ? = inconclusive; . = not tested or not shown; ! = not confirmed by another sample; [ ] = dose if it differs, or a comment.

SMILES	BCR signal inh	ClpP mod	LDHA block	KCNH2 3.1 inh	12-LOX inh	hERG WT inh
CCOC(=O)CNC(=O)c1cnc(Nc2ccccc2OC)c2ccccc12	0.0%	.	-4.6	-3.1	?	-0.7
N#Cc1ccc(-c2ccc3c(c2)OCO3)nc1SCC(=O)OCc1ccccc1	?	2.51µM*	-3.0	-3.7	-2.5%	2.5
CC(NC(=O)C(C#N)C(=O)/C=C/c1ccccc1)c1ccccc1 (stereo not given)	.	.	0.5	.	?	.
O=C1/C(=C\c2ccc(Br)o2)Cc2ccccc21	10.0%	1.2%	6.1	2.4	?	18.9
CC1=C/C(=N\Nc2nncc3ccccc23)CC1	.	.	-0.2	.	50.1µM*	.
O=C(NNC(=O)c1ccccc1O)c1ccc(NS(=O)(=O)c2ccc(F)cc2)cc1	?	.	5.4	-2.6	14.4%	-0.9
NC(=O)c1cc(S(=O)(=O)NCc2cccs2)cs1	0.6%	1.1%	-1.3	-70.0*	9.9%	-12.6
O=C(CSc1nc(-c2ccccc2)c(-c2ccccc2)[nH]1)NCCN1C(=O)CSC1=O	?	31.6µM*	1.5	-7.3	?	-1.5
CCn1nc(C(=O)OC2CCCCC2)c2ccccc2c1=O	.	.	3.7	.	-8.3%	.
Cc1cc(C)cc(OCC(=O)NNC(=S)NC(=O)C2CC2)c1	0.3%	-1.8%	-17.2	-70.2*	0.0%	-6.6
CCC(=O)c1ccc(OCC(O)CN2CCOCC2)cc1 (stereo not given)	?	-0.8%	-7.1	3.2	0.0%	15.0
CCCn1c(Cc2ccccc2)n[nH]c1=S	-9.7%	-1.2%	-9.0	0.6	0.0%	13.0
Cc1cc2n(n1)C(c1sccc1C)Nc1c(C)cccc1-2 (stereo not given)	-0.4%	28.2µM*	-3.2	-2.8	0.0%	-17.9
Nc1nc(Cl)nc2c1ncn2[C@@H]1O[C@H](CO)C(O)[C@H]1O (stereo not given in full)	.	.	.	.	7.8%	.
OC(C#CCN1CCC(c2ccccc2)C1)(c1ccccc1)C1CCCCC1 (stereo not given)	.	.	20.2	.	0.891µM*	.
O=C1c2ccccc2NC(c2ccc(Cl)cc2Cl)N1O (stereo not given)	-2.7%	2.5%	0.6	1.8	10µM*	-6.6
COc1ccc(C(CCNC(C)c2ccccc2)c2ccc(F)cc2)cc1 (stereo not given)	?	-2.2%	-1.0	-2.4	?	-75.7*
CCOC(=O)c1ccc(Nc2nc3ccccc3nc2NS(=O)(=O)c2ccc(F)cc2)cc1	.	.	-3.3	.	?	.
CCNC(C(=O)OCC)c1ccc(Cl)cc1 (stereo not given)	.	.	3.0	.	?	.
S=C(Nc1ccc(Nc2ccccc2)cc1)Nc1ccccn1	?	.	1.3	-36.2	5.62µM*	-11.9
Cc1ccc(Sc2c(C)nn(C(=O)C3CC3)c2C)cc1	5.7%	-2.3%	-5.4	16.4	-7.4%	-4.5
CCOc1ccc2oc(C(=O)Nc3ccc(C)cn3)c(C)c2c1	.	-11.5%	-0.7	0.8	-8.6%	-13.6
CCN(CC)S(=O)(=O)c1ccc(NC(=O)COc2ncnc3ccc(Br)cc23)cc1	.	.	8.1	.	?	.
O[C@@H]1C[C@@H](c2nc(C3CC3)no2)N(Cc2ccc(OC(F)(F)F)cc2)C1	.	.	.	.	17.7%[176 µM]	.
Nc1nonc1NN=C1CCCCC1	7.3%	-1.2%	-0.8	-80.5*	-0.7%	-10.6
SMILES	BCR signal inh	ClpP mod	LDHA block	KCNH2 3.1 inh	12-LOX inh	hERG WT inh
CCCCCC(=O)Nc1cc(N(C)C)nc2ccccc12	?	28.2µM*	-4.4	-39.0	-1.8%	-12.7
CC(C)c1cc(-c2cc(C(=O)NCc3ccccc3)on2)nc(NCC2CC2)n1	16.4%	31.6µM*	0.2	.	-3.8%	.
CCOc1ccc(-n2c(-c3ccc(Br)cc3)c[n+]3c2CCCCC3)cc1	?	.	-6.4	-85.3*	-2.5%	-81.3*
S=C(Nc1cccc2ccccc12)N[C@H]1CO[C@H]2[C@@H]1OC[C@H]2OCc1ccccc1	.	.	.	.	63.1µM*	.
O=C(c1ccccc1)N1CCCCC(Sc2nnnn2-c2ccccc2)C1=O (stereo not given)	-19.5%	-2.1%	-6.5	3.9	14.6%	-4.0
COC(=O)C1=C(C)NC(C)=C(C(=O)OC)C1c1ccc(-c2cccc(Cl)c2Cl)o1	?	25.1µM*	-13.0	-3.5	0.4%	-5.8
Cc1c(-c2ccccc2)[nH]n2c(=O)c3c(nc12)CCCC3	?	25.1µM*	-4.3	-92.0*	-9.1%	7.4
CCN1/C(=C/c2ccc3ccccc3[n+]2CC)C=Cc2ccccc21	?	3.1%	?	-12.2	?	2.5
CCS(=O)(=O)N1N=C(c2ccc(C)cc2)CC1c1cc2ccc(OC)cc2nc1Cl (stereo not given)	.	-17.1%	-6.1	.	-29.1%	.
Cc1ccc(NC(=O)c2cc3c(s2)CCC3)cc1	.	.	-0.9	.	?	.
CCOc1ccc(-n2nc(CO)c(C(=O)NCc3ccc4c(c3)OCO4)n2)cc1	.	.	0.1	.	-20.7%	.
CCCn1nc(C(=O)OCC(=O)Nc2ccc(OCc3ccccc3)cc2)c2ccccc2c1=O	.	.	-2.0	.	-27.4%	.
Cc1cc(C)cc(N2CC(c3nc(-c4cccnc4)no3)CC2=O)c1 (stereo not given)	.	.	-1.8	.	-23.7%	.
CN(C)CCCn1c(-c2ccc(COc3ccc(Br)cc3)o2)n[nH]c1=S	.	.	-6.2	.	14.1µM*	.
COc1ccccc1CNC(=O)CS(=O)Cc1nc(-c2ccc(OC)c(OC)c2)oc1C (stereo not given)	?	31.6µM*!	-0.4	-9.4	-13.9%	-8.0
C/C(=N/NC(=S)NCc1ccccc1)c1ccncc1	.	.	1.6	.	-5.1%	.
O=S(=O)(c1ccc(=S)[nH]c1)N1CCN(Cc2ccccc2)CC1	0.1%	0.4%	-1.2	17.2	39.8µM*	-5.8
CCOc1ccc(C(=O)N(Cc2ccc(OC)cc2)Cc2cc3cc(OC)ccc3[nH]c2=O)cc1	-20.9%	31.6µM*	-10.0	-33.2	-13.7%	-8.8
Cc1ccc(Cl)cc1N1CCN(CC(O)COCc2ccco2)CC1 (stereo not given)	-6.7%	1.8%	-15.2	.	10µM*	65.8
COc1cc(-c2cn[nH]c2N)cc(OC)c1OC	-28.9%	-10.1%	-3.1	-78.7*	2.4%	-7.3
